Experimental data: PubChem BioAssay (NCATS)
Records with an inconclusive call do not appear. The source made the active and inactive calls. Calls follow the shape of the dose curve; as a rule, active = well fitted curve in the direction sought with a large enough effect; inconclusive = small, poorly fitted or top-dose-only effect, or another doubt; inactive = no such curve, though single readings can be large; an effect the other way counts as inactive or inconclusive.

Columns and labels:
[1] = molecular target: Calcium and integrin-binding protein 1 (Homo sapiens) (UniProt Q99828); test: Primary qHTS for Identification of Calcium Integrin Binding Protein 1 (CIB1) Competitor (AID 1508620);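 also: GST tagged CIB1 binding a fluorescein labelled alphaIIb integrin peptide tracer; top concentration of the series differs between compounds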
In short: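 CIB1-GST (1 uM final) and compound incubated 15 min at room temperature before adding FITC-alphaIIb peptide tracer (100 nM final). Competition for binding read by fluorescence polarization (ex 480, em 540) after another 15 min at room temperature.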

[2] = Primary qHTS for inhibitors of nuclear receptor binding SET domain protein 2 (NSD2) in an isogenic RCH-ACV NSD2 p.E1099K mutant (9B) (AID 1645876); also: nearly all actives have a fitted effect of over 70% in size
[3] = Primary qHTS for inhibitors of nuclear receptor binding SET domain protein 2 (NSD2) in an RCH-ACV wild type WT cells (2C) (AID 1645877); also: nearly all actives have a fitted effect of over 70% in size
% is scaled to controls: 0 for no effect and ±100 for the full control effect.

Sequence of Calcium and integrin-binding protein 1 (Homo sapiens) (Q99828 whole entry, looked up): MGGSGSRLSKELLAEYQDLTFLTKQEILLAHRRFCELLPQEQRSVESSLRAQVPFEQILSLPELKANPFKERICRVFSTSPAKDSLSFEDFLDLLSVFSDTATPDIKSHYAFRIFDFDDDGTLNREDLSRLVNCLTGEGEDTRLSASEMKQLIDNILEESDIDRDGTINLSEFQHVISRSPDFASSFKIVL

C=C(C(=O)O)C1CC(O)C2(C)CCCC(C)(O)C2C1 (configuration not stated)
inactive: Potency [1] | Potency [2] | Potency [3]

COC1OC(=O)C2=C1C1(C)CCCC(C)(C)C1CC2O (configuration not stated)
inactive: Potency [1] | Potency [2] | Potency [3]

CC(C)=CC1C[C@](C)(O)[C@@H]2[C@H]3CCC4[C@@]5(C)CC[C@H](O[C@@H]6OC[C@H](O)[C@H](O[C@@H]7O[C@H](CO[C@@H]8O[C@H](CO)[C@@H](O)[C@H](O)[C@H]8O)[C@@H](O)[C@H](O)[C@H]7O)[C@H]6O[C@@H]6O[C@@H](C)[C@H](O)[C@@H](O)[C@H]6O)C(C)(C)[C@@H]5CC[C@@]4(C)[C@@]34CO[C@@]2(C4)O1 (some centres not stated)
inactive: Potency [1] | activity change, negative = viability loss [2] -4.74% [at 9.23 µM] | activity change, negative = cell killing [3] 3.17% [at 9.23 µM]

CC1CCC2(C(=O)OC3OC(CO)C(O)C(O)C3O)CCC3(C)C(=CCC4C5(C)CCC(O)C(C)(CO)C5CCC43C)C2C1(C)O (configuration not stated)
inactive: Potency [1] | Potency [2] | Potency [3]

OC[C@H]1O[C@@H](OCCc2ccccc2)[C@H](O)[C@@H](O)[C@@H]1O
inactive: Potency [1] | Potency [2] | Potency [3]

C[C@@H]1[C@H](O)[C@@H]2OC(=O)C3=C2[C@H](CCC3)[C@@]12C[C@@H](c1ccoc1)OC2=O
inactive: Potency [1] | Potency [2] | Potency [3]

Nc1nc2c(nc(Sc3ccc(Cl)cc3)n2[C@@H]2O[C@@H]3COP(=O)(O)O[C@H]3[C@H]2O)c(=O)[nH]1
inactive: Potency [1] | Potency [2] | Potency [3]

COc1ccc(C(=O)CC(=O)O)c2c1C=CC(C)(C)O2
inactive: Potency [1] | Potency [2] | Potency [3]

CC1(C)CC2C(O)C3=C(CC(C)(O)C2C1)C(=O)OC3 (configuration not stated)
inactive: Potency [1] | Potency [2] | Potency [3]
